Assay [1] can be described thus: Nuclear factor erythroid 2-related factor 2/antioxidant responsive element (Nrf2/ARE) small molecule agonists: qHTS cell viability counter screen in human keratinocytes (AID 1919968; active means well fitted curve in the direction sought with a large enough effect in the repeat runs; an effect the other way counts as inactive or inconclusive; further: nearly all actives have a fitted effect of over 55% in size). The method, boiled down: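 After a 5 h attachment period, ARE-reporter keratinocytes were dosed with compounds in DMSO and then cultured 23 h at 37 C. Cell viability came from CellTiter-Fluor signal read after a further 1 h.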
For orientation: Quantitative high-throughput screening tests each substance at several concentrations.

The nature of assay [2]: Nuclear factor erythroid 2-related factor 2/antioxidant responsive element (Nrf2/ARE) small molecule agonists: luciferase reporter gene qHTS assay in human keratinocytes (AID 1919969; further: nearly all actives have a fitted effect of over 35% in size). (In general: In a reporter assay the amount or activity of a reporter protein is the signal.)
For assay [3], the target named is Gonadotropin-releasing hormone receptor (Homo sapiens) (UniProt P30968). Briefly: Human gonadotropin-releasing hormone receptor (GnRHR) small molecule agonists, calcium flux assay in GnRHR-HEK293 cells (AID 1920063). Further: nearly all actives have a fitted effect of over 35% in size. Summed up:
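We seeded human GnRHR-expressing HEK293 cells for 18 hours, loaded them with calcium dye for an hour at 37 C, added test compounds, and recorded fluorescence intensity kinetically for three minutes.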
(A change in cytosolic calcium serves as a functional read-out for many receptors and channels.)

The target in assay [4] is KiSS-1 receptor (Homo sapiens) (UniProt Q969F8). The experiment in a line: Human kisspeptin (KISS1R) small molecule agonists, calcium flux assay in KISS1R-HEK293 cells (AID 1920064; active means well fitted curve in the direction sought with a large enough effect in the repeat runs; an effect the other way counts as inactive or inconclusive). Summed up:
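Kinetic calcium assay, 1 s sampling over 3 min at Ex/Em 480/540, in HEK293 cells engineered with human KISS1R; compounds delivered in DMSO after 1 h dye loading.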

Assay [5] is described as follows: G protein-coupled receptor (GPCR) small molecule agonists, calcium flux assay: HEK293 wild type cell line counter screen (AID 1920065). The method, boiled down: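 Calcium-sensitive dye, loaded 1 h at 37 C into cells cultured 18 h, reports compound-evoked calcium release as fluorescence (Ex/Em 480/540), measured over 3 min. Agonist mode; 15-point titrations, triplicate.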

Assay [6] in a line: p53 small molecule agonists, cell-based qHTS assay with human liver microsomes: qHTS cell viability counter screen (AID 1963579). Further: nearly all actives have a fitted effect of over 45% in size. The method, boiled down:
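Viability of p53RE-bla cells is measured as CellTiter-Glo luminescence following a 16 h, 37 C incubation with compound, liver microsomes from human donors and NADPH.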

The nature of assay [7]: p53 small molecule agonists, cell-based qHTS assay with rat liver microsomes: qHTS cell viability counter screen (AID 1963580). Further: nearly all actives have a fitted effect of over 45% in size. The method, boiled down:
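p53RE-bla HCT-116 cells were exposed 16 h at 37 C to compounds with rat liver microsomes (0.5 mg/mL) and NADPH (0.5 mg/mL). Viability was measured in the same wells as ATP content by CellTiter-Glo luminescence.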

Assay [8] in a line: p53 small molecule agonists, cell-based qHTS assay: qHTS cell viability counter screen (AID 1963581). Further: nearly all actives have a fitted effect of over 45% in size. The method, boiled down: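 Following 5 h attachment, HCT-116 p53RE-bla cells took up compound for 16 h at 37 C; the reporter was read with B/G FRET substrate (2 h RT), and viability then via CellTiter-Glo ATP luminescence.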
The target of assay [9] is 5-hydroxytryptamine receptor 2A (Homo sapiens) (UniProt P28223). The experiment in a line: 5-hydroxytryptamine receptor 2A (HTR2A) small molecule antagonists, cell-based qHTS assay (AID 1963586). Further: nearly all actives have a fitted effect of over 45% in size. Further: potency means the concentration at half of the fitted maximal effect. The method, boiled down:
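Antagonist-mode intracellular calcium assay: DOI (4 nM) added after 5 min compound pre-incubation at room temperature to dye-loaded HTR2A-CHO cells. Fluorescence followed for 3 min, sampled every second.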

Assay [10] has the same target. Briefly: 5-hydroxytryptamine receptor 2A (HTR2A) small molecule agonists, cell-based qHTS assay (AID 1963587). Further: nearly all actives have a fitted effect of over 30% in size. The method, boiled down:
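CHO cells stably expressing human HTR2A, plated 18 h, loaded with calcium dye 1 h at 37 C. Agonist mode: compounds added and intracellular calcium fluorescence recorded kinetically for 2 min at 1 sec intervals.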

The target of assay [11] is Muscarinic acetylcholine receptor M1 (Homo sapiens) (UniProt P11229). The experiment in a line: Cholinergic receptor muscarinic 1 (CHRM1) small molecule agonists, cell-based qHTS assay (AID 1963589). Further: nearly all actives have a fitted effect of over 35% in size. Summed up: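 Measures agonist-induced intracellular calcium rise. Stable human CHRM1 CHO line, 1 h dye load at 37 C, compounds from DMSO, kinetic fluorescence read.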
Assay [12] can be described thus: cAMP Responsive Elements (CRE) small molecule agonists, cell-based qHTS assay (AID 1963590). Summed up:
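A CRE-responsive beta-lactamase reporter in HEK 293T cells was used. Treatment ran 3 h at 37 C; detection used LiveBLAzer B/G FRET substrate for 2 h at room temperature.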

A short description of assay [13]: cAMP Responsive Elements (CRE) small molecule antagonists, cell-based qHTS assay (AID 1963591; active means well fitted inhibition curve with a large enough effect in the signal ratio in the repeat runs, not every such curve was filed as active; the % refers to the signal ratio). The method, boiled down:
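HEK293T cells carrying a CRE-driven beta-lactamase reporter receive compound and NKH477 (0.25 uM final) for 3 h. Fluorescence from LiveBLAzer B/G FRET substrate is read after 2 h at room temperature.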

Assay [14] has as its target Beta-2 adrenergic receptor (Homo sapiens) (UniProt P07550). The experiment in a line: Adrenergic beta2 receptor (ADRB2) small molecule antagonists, cell-based qHTS assay (AID 1963592). Further: series mostly up to about 92 µM; nearly all actives have a fitted effect of over 50% in size. Summed up:
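Cells (CHO, stable ADRB2 overexpression) incubated 18-20hr at 37C; compounds added from DMSO; agonist mix (1nM isoproterenol, 100uM IBMX, 25uM Ro-20-1724) added; 0.5hr RT; d2-cAMP and anti-cAMP-cryptate added; 1hr RT; 665/615 nm read.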

The target is the same in assay [15]. The experiment in a line: Adrenergic beta2 receptor (ADRB2) small molecule agonists, cell-based qHTS assay (AID 1963593).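 Further: CHO cells stably overexpressing human ADRB2.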 The method, boiled down:
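CHO cells stably over-expressing ADRB2 were plated overnight at 37C, then dosed with compounds plus a stimulation mix containing 100uM IBMX and 25uM Ro-20-1724 for 0.5hr at room temperature. cAMP was measured by HTRF competition, 1hr.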

Assay [16] has as its target D(2) dopamine receptor (Homo sapiens) (UniProt P14416). Briefly: Dopamine D2 receptor (DRD2) small molecule agonists, cell-based qHTS assay (AID 1963594). Further: nearly all actives have a fitted effect of over 35% in size. The method, boiled down: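 HEK293 cells stably expressing human DRD2, pre-treated with PDE inhibitor Ro20-1724 (0.1 mM final) and compound 10 min at room temperature, then stimulated with NKH477 (200nM […]) for 30 min. cAMP read by HTRF (665/620 nm).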

For assay [17] the target is unchanged. The experiment in a line: Dopamine D2 receptor (DRD2) small molecule antagonists, cell-based qHTS assay (AID 1963595; active means well fitted inhibition curve with a large enough effect in the signal ratio in the repeat runs, with a control signal flat; the % refers to the signal ratio). The method, boiled down: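 DRD2-HEK293; 0.1 mM Ro20-1724; cpd 10 min RT; NKH477 200 nM + quinpirole 12 nM, 30 min RT; HTRF cAMP (cAMP-d2/anti-cAMP cryptate), 665/620 nm ratio after 1 h.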
The target of assay [18] is Muscarinic acetylcholine receptor M1 (Homo sapiens) (UniProt P11229). Briefly: Cholinergic receptor muscarinic 1 (CHRM1) small molecule antagonists, cell-based qHTS assay (AID 1963588). Further: nearly all actives have a fitted effect of over 40% in size. The method, boiled down: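 CHRM1-CHO calcium-flux assay, antagonist mode. Cells were seeded 18 h, dye-loaded 1 h at 37 C and given compound for 5 min at RT, then acetylcholine was added at 50nM. FDSS fluorescence was read 3 min; 15 concentrations, three runs.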

Unmarked numbers belong to inactive results. Records with an inconclusive call do not appear. Active and inactive are the calls of the source. Unless noted, the call rests on the fitted dose curve.

Gonadotropin-releasing hormone receptor (Homo sapiens), sequence (P30968 whole entry, looked up): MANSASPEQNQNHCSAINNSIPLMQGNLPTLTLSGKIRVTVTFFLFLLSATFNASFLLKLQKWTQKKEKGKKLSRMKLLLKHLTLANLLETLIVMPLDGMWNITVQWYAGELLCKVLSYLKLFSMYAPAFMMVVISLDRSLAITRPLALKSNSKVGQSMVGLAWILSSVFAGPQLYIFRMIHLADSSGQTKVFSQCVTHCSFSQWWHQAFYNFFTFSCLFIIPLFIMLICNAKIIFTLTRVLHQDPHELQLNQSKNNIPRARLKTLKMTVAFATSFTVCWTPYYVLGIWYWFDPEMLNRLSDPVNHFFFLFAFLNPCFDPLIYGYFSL
Beta-2 adrenergic receptor (Homo sapiens), sequence (P07550 whole entry, looked up): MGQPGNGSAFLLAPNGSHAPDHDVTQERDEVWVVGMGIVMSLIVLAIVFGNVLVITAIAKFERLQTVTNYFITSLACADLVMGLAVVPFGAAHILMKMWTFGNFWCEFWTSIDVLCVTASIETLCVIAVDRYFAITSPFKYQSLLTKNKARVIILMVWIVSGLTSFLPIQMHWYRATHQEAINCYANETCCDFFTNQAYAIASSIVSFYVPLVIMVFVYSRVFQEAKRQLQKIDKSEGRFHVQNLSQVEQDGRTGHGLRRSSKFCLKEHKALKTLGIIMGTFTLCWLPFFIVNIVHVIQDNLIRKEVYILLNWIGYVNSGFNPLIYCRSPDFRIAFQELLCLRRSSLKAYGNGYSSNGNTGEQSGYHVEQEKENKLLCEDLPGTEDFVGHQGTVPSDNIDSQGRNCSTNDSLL
5-hydroxytryptamine receptor 2A (Homo sapiens), sequence (P28223 whole entry, looked up): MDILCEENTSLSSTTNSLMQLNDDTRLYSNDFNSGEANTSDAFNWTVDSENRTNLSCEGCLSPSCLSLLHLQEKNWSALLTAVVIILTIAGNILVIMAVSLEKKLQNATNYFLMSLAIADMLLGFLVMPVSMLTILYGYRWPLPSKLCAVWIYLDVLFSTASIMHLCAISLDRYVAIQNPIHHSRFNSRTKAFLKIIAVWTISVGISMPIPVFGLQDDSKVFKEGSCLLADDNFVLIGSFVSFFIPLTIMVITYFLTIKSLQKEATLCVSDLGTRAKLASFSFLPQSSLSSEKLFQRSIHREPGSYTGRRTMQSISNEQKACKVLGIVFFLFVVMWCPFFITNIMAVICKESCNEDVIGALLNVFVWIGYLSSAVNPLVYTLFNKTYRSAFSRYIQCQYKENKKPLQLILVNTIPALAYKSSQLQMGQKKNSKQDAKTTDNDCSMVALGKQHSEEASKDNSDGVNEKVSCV
Muscarinic acetylcholine receptor M1 (Homo sapiens), sequence (P11229 whole entry, looked up): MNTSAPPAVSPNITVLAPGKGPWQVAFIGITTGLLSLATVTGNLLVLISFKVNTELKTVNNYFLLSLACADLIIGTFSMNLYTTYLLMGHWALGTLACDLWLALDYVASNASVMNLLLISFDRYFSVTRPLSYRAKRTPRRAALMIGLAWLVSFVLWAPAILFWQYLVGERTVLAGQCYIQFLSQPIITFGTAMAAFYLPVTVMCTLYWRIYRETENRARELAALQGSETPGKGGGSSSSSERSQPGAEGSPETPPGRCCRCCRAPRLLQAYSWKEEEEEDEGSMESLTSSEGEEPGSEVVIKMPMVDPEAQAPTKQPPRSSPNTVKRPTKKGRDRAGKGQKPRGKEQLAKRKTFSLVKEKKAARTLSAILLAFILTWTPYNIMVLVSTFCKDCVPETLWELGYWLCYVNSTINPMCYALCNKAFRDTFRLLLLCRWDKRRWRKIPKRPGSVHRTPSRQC
D(2) dopamine receptor (Homo sapiens), sequence (P14416 whole entry, looked up): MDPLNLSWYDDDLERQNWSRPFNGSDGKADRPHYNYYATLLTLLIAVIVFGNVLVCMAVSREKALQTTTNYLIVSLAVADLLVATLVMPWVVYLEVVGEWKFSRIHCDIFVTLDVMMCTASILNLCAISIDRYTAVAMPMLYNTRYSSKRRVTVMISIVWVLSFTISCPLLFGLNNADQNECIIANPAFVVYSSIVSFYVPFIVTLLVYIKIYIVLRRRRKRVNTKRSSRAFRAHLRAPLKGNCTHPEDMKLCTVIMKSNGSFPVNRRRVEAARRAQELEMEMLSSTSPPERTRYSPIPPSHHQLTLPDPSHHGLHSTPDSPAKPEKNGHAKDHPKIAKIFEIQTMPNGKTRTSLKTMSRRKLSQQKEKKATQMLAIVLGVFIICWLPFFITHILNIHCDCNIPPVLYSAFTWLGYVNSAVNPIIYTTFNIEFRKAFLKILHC
KiSS-1 receptor (Homo sapiens), sequence (Q969F8 whole entry, looked up): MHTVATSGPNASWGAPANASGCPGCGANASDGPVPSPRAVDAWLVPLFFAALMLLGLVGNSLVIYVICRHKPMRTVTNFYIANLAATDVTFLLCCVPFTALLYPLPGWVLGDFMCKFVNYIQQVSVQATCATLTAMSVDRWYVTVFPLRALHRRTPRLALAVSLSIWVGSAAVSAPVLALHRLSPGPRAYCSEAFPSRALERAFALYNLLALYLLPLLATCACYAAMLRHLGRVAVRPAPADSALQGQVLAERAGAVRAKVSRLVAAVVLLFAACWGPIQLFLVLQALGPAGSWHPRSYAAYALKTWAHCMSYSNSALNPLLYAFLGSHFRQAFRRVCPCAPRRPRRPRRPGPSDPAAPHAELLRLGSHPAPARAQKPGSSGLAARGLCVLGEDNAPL

Turning to `CCCCC(CC)COC(=O)COc1cc(Cl)c(Cl)cc1Cl` (stereo not drawn), the Potency entry in assay [1], in [2], in assay [3], in assay [4], in assay [5] and in [6] was “inactive” each time. The Potency result in assay [7], in assay [8], in assay [9], in assay [10], in assay [11] and in assay [12] was “inactive” throughout. Also, the Potency result in assay [13], in [14], in assay [15], in assay [16] and in assay [17] was “inactive” throughout.
For the compound `Cc1ccc(C(N)=O)cc1N`, the Potency result in assay [1], in assay [2], in assay [3], in assay [4], in assay [5] and in [6] was “inactive” each time. The Potency entry in [7], in assay [8], in assay [9], in [10], in [11] and in assay [12] was “inactive” throughout. The Potency result in assay [13], in assay [14], in [15] and in assay [16] was “inactive” throughout.
With `CCOC(=O)[C@@](C)(N)Cc1ccc(O)c(O)c1`, the Potency entry in assay [1], in assay [2], in assay [3], in [4], in [5] and in assay [6] was “inactive” in each case. Further, the Potency result in assay [7], in [8], in assay [9], in assay [10], in [18] and in [12] was “inactive” throughout. Further, the Potency result in [13], in assay [14], in assay [16] and in assay [17] was “inactive” in each case.
Turning to `N#Cc1ccccc1O`, the Potency result in assay [1], in assay [2], in assay [3], in [4], in assay [5] and in assay [6] was “inactive” throughout. The Potency entry in assay [7], in assay [8], in [9], in assay [10], in assay [18] and in assay [11] was “inactive” in each case. In addition, the Potency entry in assay [14], in [15] and in assay [17] was “inactive” in each case.
Consider `CCCCCC(C)O` (stereo not drawn), for which the Potency result in [1], in assay [2], in assay [3], in [4], in assay [5] and in [6] was “inactive” throughout. The Potency entry in [7], in assay [8], in assay [9], in [10], in assay [11] and in assay [12] was “inactive” in each case. The Potency entry in assay [13], in assay [14], in assay [15], in [16] and in [17] was “inactive” each time.
On to `C=CCOC(=O)c1ccc(C(=O)OCC=C)c(C(=O)OCC=C)c1`, for which the Potency result in assay [1], in assay [2], in assay [3], in assay [4], in assay [5] and in [6] was “inactive” in each case. For the same compound, the Potency entry in assay [7], in [8], in assay [10], in [18], in assay [12] and in assay [13] was “inactive” throughout. For the same compound, the Potency entry in assay [14], in [15], in [16] and in assay [17] was “inactive” throughout. Further, the Potency in [9] was 33.4 µM (active).
Consider `CC(C)COC(=O)COc1ccc(Cl)cc1Cl`, for which the Potency result in [1], in [2], in [3], in assay [4], in assay [5] and in assay [6] was “inactive” in each case. Also, the Potency entry in assay [7], in [8], in [9], in assay [10], in [18] and in assay [11] was “inactive” throughout. Besides, the Potency result in [14], in [16] and in [17] was “inactive” throughout.

These data come from PubChem BioAssay (Tox21).
